Pf growth 96h: P. falciparum growth inhibition at 96 hours; P. falciparum luciferase reporter growth, 96 h; Potency, µM (top dose mostly 28.7 µM), for the others: at the top dose activity change, negative = inhibition, most hits filed as inhibitors; 6.9% of 320,000 active; further: potency means the concentration at half of the fitted maximal effect; on the % scale 0 is the no-effect control and ±100 the full control effect
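P. falciparum expressing integrated firefly luciferase, in erythrocytes at 2% hematocrit, 0.05% parasitemia, incubated with compounds 96 h at 37 C, 5% CO2. Growth inhibition read as loss of luminescence; two-generation exposure targets delayed-death apicoplast inhibitors.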
LASV entry inh: Lassa virus entry inhibition. Lassa virus pseudotype entry inhibition, cell reporter. Potency, µM (doses to about 37.9 µM), for the others: at the top dose activity change, negative = inhibition, most hits filed as inhibitors. AID 540256. 1.2% of 300,000 active; calls by dose curve; tested in HEK293 cells; further: potency means the concentration at half of the fitted maximal effect; on the % scale 0 is the no-effect control and ±100 the full control effect; nearly all actives have a fitted effect of over 50% in size
Marburg entry inh: blocks Marburg virus binding to or entry into cells; 1.8% of 300,000 active; Potency, µM (doses to about 37.8 µM), inactives show at the top dose activity change, negative = inhibition, most hits filed as inhibitors; Marburg virus pseudotyped entry inhibition, cell reporter; calls by dose curve; tested in HEK293 cells; further: potency means the concentration at half of the fitted maximal effect; on the % scale 0 is the no-effect control and ±100 the full control effect
CHX counter: counter-screen for Shiga toxin inhibitors: cycloheximide protein synthesis inhibition | cell reporter, cycloheximide protein synthesis inhibition counterscreen | max response, % | 12% of 300,000 active | AID 2314; in the data active means max response mostly above about 13%, no sharp cut-off; inactive means mostly below about 14%; further: read at 38.3 µM for the half of the compounds with a filed dose; 0% is about no effect
Shiga inhibitor: inhibitors of Shiga toxin in Vero cells | 9.2% of 290,000 active | inhibition, % at 38.7 µM | Vero cells, Shiga toxin protein synthesis inhibition reporter; in the data active means inhibition mostly above about 28%, no sharp cut-off; inactive means mostly below about 43%; further: 0% is about no effect
Pf growth 48h: inhibits P. falciparum growth in the first generation, 48 h | 5.9% of 310,000 active | Potency, µM (top dose mostly 28.7 µM), for the others: at the top dose activity change, negative = inhibition, usual class: inhibitors | P. falciparum luciferase growth in erythrocytes, 48 h; further: potency means the concentration at half of the fitted maximal effect; on the % scale 0 is the no-effect control and ±100 the full control effect
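Cell-based growth assay: transgenic P. falciparum expressing firefly luciferase, cultured in red cells within RPMI 1640 containing 0.5% w/v Albumax, 24 mM bicarbonate and gentamycin. A drop in luciferase activity indicates inhibition.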
The depositor's hits bear a star; ? = inconclusive; . = no result shown; [ ] = remark or other dose. This is a sample that favours compounds with a hit; in the whole collection about 19% have one here. Unless noted, the call rests on the fitted dose curve; in most records, active means well fitted inhibition curve with a large enough effect; inconclusive means small, poorly fitted or top-dose-only effect, or another doubt; inactive means no such curve, though single readings can be large or run the other way.

SMILES	Pf growth 96h	LASV entry inh	Marburg entry inh	CHX counter	Shiga inhibitor	Pf growth 48h
O=C1CCCC2=C1Sc1ccccc1N2	7%	16%	-14%[14.2 µM]	10	12	-28%
Cc1cc(OCC(O)CN2CCN(c3cccc(Cl)c3)CC2)ccc1Cl (configuration not stated)	.	13%[46.1 µM]	1%[46.1 µM]	.	.	.
c1ccc(Sc2ncnc3c2oc2ccccc23)nc1	?	27%	-1%	64*	115*	92%
O=C(C1=C[C@H](C2CCCCC2)C[C@H](OCCCCO)O1)N1CCN(Cc2ccc3c(c2)OCO3)CC1	5.9µM*	.	.	-3	-7	12µM*
NNC(=O)CN1C(=O)Nc2ccc(Cl)cc2C1c1ccccc1 (configuration not stated)	?	.	.	-3	2	?
CCCCNC(=O)O[C@@H]1C[C@@H]2CCN3C(=O)CCC[C@H]([C@H]1CC)[C@H]23	?	.	.	-2	-6	-12%
Brc1ccc(OCCOCCOc2cccc3cccnc23)cc1	.	-11%	?	.	.	.
CCC1CC=CC2C1C(=O)N(Cc1ccccc1)C2c1ccoc1 (configuration not stated)	.	.	.	16	13	.
O=C(NCCN1CCN(Cc2ccccc2)CC1)Nc1cc(Cl)cc(Cl)c1	?	.	.	-1	-13	?
CCN1CC2(COC(=O)c3ccccc3N)CCC(OC)C34C5CC6C(OC)CC(O)(C5C6OC)C(O)(C(OC)C23)C14 (configuration not stated)	?	13%	26%	-4	-6	.
Cc1ccc(C)c(OCCCC(=O)NC2CCCCC2)c1	-27%	-19%	-19%	-1	.	?
CCOC(=O)c1c(-c2ccc(-c3ccccc3)cc2)csc1NC(=O)c1cccc(N2C(=O)CCC2=O)c1	5.2µM*	?	0%	5	-4	-2%
Cc1cc(C(=O)CSc2ccc(F)cc2)cc(C)c1O	83%	20%	5%[46.1 µM]	35*	61*	42%
COc1cccc(/C=N/Nc2nc3ccccc3n3cnnc23)c1O	?	?	8.9µM*	10	-4	?
NC(=O)c1ccc(-c2ncc(-c3ccccc3)o2)cc1	?	?	?	44*	85*	-70%
CC(C)(CO)NCc1cc(Br)ccc1OCc1ccccc1	.	-5%	?	-6	-24	10µM*
COc1ccc(N2C(=O)CSC23C(=O)N2CCCc4cccc3c42)cc1 (configuration not stated)	-9%[5.75 µM]	?	-22%	-4	-6	-24%
COc1cc([N+](=O)[O-])ccc1NC(=O)NCCCN1CCCC1=O	12%	29%[46.1 µM]	-12%[46.1 µM]	4	-8	70%
O=C(c1cc2ccccc2o1)N1CCN(Cc2ccc3c(c2)OCO3)CC1	31%	.	.	5	-10	-6%
Cc1ccc(C)c(Cn2nnc3c(=O)[nH]c(C(=O)NCC4CCCO4)nc32)c1 (configuration not stated)	?	7%	?	-2	14	?
O=C(NCCc1ccccc1)c1ccccc1SCC(=O)N1CCCC1	0%	-16%[46.1 µM]	?	27*	97*	?
Cc1ccc2[nH]c3c(N4CCN(Cc5ccccc5)CC4)ncnc3c2c1	.	?	?	9	20	1.7µM*
CCC(=O)NC(c1ccccc1)c1c(O)ccc2ccccc12 (configuration not stated)	?	.	.	-1	-11	9.3µM*
CCOC(=O)c1c(NC(=S)Nc2ccccc2)sc2c1CCN(CC)C2	58%	3%	0%	2	5	6.6µM*
CC(=O)c1ccc(OCc2cc(C(=O)N3CCOCC3)no2)cc1	?	?	?	43*	79*	46%
SMILES	Pf growth 96h	LASV entry inh	Marburg entry inh	CHX counter	Shiga inhibitor	Pf growth 48h
Cc1cccc(NC(=O)c2sc3nc(N)c(C#N)cc3c2N)c1	?	?	?	31*	72*	?
O=C(NCCCN1CCOCC1)c1ccc(Sc2ccc(Br)cc2)c([N+](=O)[O-])c1	15µM*	25%	0%	-4	-2	3%
CC1=C(C(=O)Nc2ccc(C)cc2C)C(c2ccccc2[N+](=O)[O-])n2ncc(C(=O)Nc3ccccc3)c2N1 (configuration not stated)	.	0%[46.1 µM]	.	.	.	.
Cc1ccc(N2C(=O)C3CC(c4ccccc4)=C4C5C=CC(C6C(=O)N(c7ccc(C)cc7)C(=O)C56)C4C3C2=O)cc1 (configuration not stated)	?	?	-3%	-3	-5	13µM*
COc1ccccc1N=C1SCC(=O)N1Cc1ccco1	0%	-20%	3%[46.1 µM]	1	14	1%
COc1ccc(CCCc2nnc(SCC(=O)N/N=C\c3ccc(O)c(OC)c3)o2)cc1C	?	?	?	-1	-2	?
Cc1cc(NC(=O)CCC(=O)N(CC(=O)NCC2CCCO2)c2ccc(Cl)c(Cl)c2)no1 (configuration not stated)	-4%	8%	13%[46.1 µM]	-5	-10	-12%
CCCc1cc(=O)oc2c(C)c(OCC(=O)Nc3ccc(CN4CCOCC4)cc3)ccc12	4.1µM*	.	.	-3	-4	?
CCC(OC(=O)CCc1nc2ccccc2[nH]c1=O)C(=O)c1ccccc1 (configuration not stated)	-12%	?	-29%	-8	1	.
COc1ccc(CCN(C)C(=O)Cn2c(=O)oc3ccccc32)cc1OC	20%	0%	-1%[46.1 µM]	0	-9	3%
CC(C)C(=O)NCCc1nc2ccccc2n1CCc1ccccc1	3%	-29%	?	0	-11	-7%
CC(=O)Nc1ccc(NC(=O)c2ccc3c(c2)CCN3S(=O)(=O)c2ccc(C)cc2)cc1	.	12%[46.1 µM]	7%[46.1 µM]	.	.	.
O=C(CN1CCCC1)Nc1nnc(-c2cccs2)s1	-84%	0%	6%	28*	89*	11%
COc1ccc2c(c1[N+](=O)[O-])CCC/C2=N/OC(=O)c1ccccc1SC	?	-13%	?	-1	-12	-11%
CCn1c(SCC(=O)NC2CCCCC2)nc2ccccc2c1=O	12µM*	12%	-9%	-3	2	52%
CCc1ccc(N(C)S(=O)(=O)c2ccc3[nH]cc(C(=O)NCCN4CCOCC4)c(=O)c3c2)cc1	?	-4%	-11%	-4	20	.
Nc1ccc(Oc2ccc3c(c2)C(=O)N(CC2CCCO2)C3=O)cc1 (configuration not stated)	68%	-4%[46.1 µM]	?	42*	50*	?
O=[N+]([O-])c1ccc(N2CCN(C(=S)Nc3ccccc3)CC2)cc1	-15%	0%	-2%[46.1 µM]	-2	-11	2.1µM*
CCOC(=O)CSc1ncnc2c1cnn2-c1ccc(C)cc1	13µM*	-1%	?	-2	-4	28%
COc1ccc(Cl)cc1Nc1nnc(-c2ccncc2)s1	30%	.	.	-3	-3	2%[0.00184 µM]
COc1ccc(N2CCN(C(CNC(=O)c3ccc4c(c3)OCO4)c3cccnc3)CC2)cc1 (configuration not stated)	?	6%	1%	10	10	-10%

Screening data: PubChem, National Center for Advancing Translational Sciences (NCATS)
